We go through 40 molecules from PubChem BioAssay (Tox21).

Unmarked numbers belong to inactive results. Calls of active or inactive are those of the source. Calls follow the shape of the dose curve; as a rule, active = well fitted inhibition curve with a large enough effect in the repeat runs (not every such curve was filed as active); inconclusive = weak or mixed curves; inactive = flat fitted curve, though single readings scatter.
% is scaled to controls: 0 for no effect and ±100 for the full control effect.

The target of this experiment is Thyrotropin-releasing hormone receptor (Homo sapiens) (UniProt P34981). The experiment can be described thus: qHTS assay to identify small molecule antagonists of the thyrotropin-releasing hormone receptor (TRHR) signaling pathway (AID 1346877). The conditions noted are these: TRHR-HEK293, TRH-induced calcium fluorescence, antagonist mode; series mostly up to 51.3 µM. From the text: National Center for Advancing Translational Sciences [NCATS]
Sequence of Thyrotropin-releasing hormone receptor (Homo sapiens) (P34981 whole entry, looked up): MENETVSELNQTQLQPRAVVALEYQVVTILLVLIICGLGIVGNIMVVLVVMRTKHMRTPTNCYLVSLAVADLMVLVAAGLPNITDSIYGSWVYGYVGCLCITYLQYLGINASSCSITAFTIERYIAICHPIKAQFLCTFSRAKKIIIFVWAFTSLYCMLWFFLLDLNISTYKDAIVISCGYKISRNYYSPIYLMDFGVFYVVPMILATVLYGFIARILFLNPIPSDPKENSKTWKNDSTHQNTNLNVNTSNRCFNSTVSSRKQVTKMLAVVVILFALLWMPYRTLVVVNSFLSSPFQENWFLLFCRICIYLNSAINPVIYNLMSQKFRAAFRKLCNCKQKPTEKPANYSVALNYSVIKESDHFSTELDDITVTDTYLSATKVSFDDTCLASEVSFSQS
NIH Chemical Genomics Center [NCGC]
U.S. Environmental Protection Agency [EPA]
National Institutes of Environmental Health Sciences [NIEHS]
National Toxicology Program [NTP]
U.S. Food and Drug Administration [FDA]
Thyrotropin-releasing hormone (TRH) receptor (TRHR) is a G-protein-coupled receptor which binds the tripeptide thyrotropin releasing hormone. TRHR is found in the brain and, when bound by TRH, acts (through phospholipase C) to increase intracellular inositol trisphosphate. It plays a crucial role in the anterior pituitary where it controls the synthesis and secretion of thyroid stimulating hormone and prolactin. The TRHR-Hek293 assay is a cell-based assay, and it has the potential to screen G protein-coupled receptors. A compound/drug can either activate (agonist) or suppress (antagonist) GPCRs that can be monitored by levels of intracellular calcium. In this assay, the Tox21 10K compound library was screened to identify potential TRHR antagonists.
Tox21 Assay Protocol Summary:
The TRHR-Hek293 cells were dispensed at 1500cells/4uL/well in 1536-well black-clear bottom plates using a Multidrop dispenser. After the assay plates were incubated at a 37 C/5% CO2 incubator for 18 hours, 4 uL of Dye-Loading Solution was added to each well. The plates were incubated at 37 C for 2 hours. For agonist mode, 23 nL of compounds dissolved in DMSO, positive controls or DMSO only was transferred to the assay plate by a pin tool. The fluorescence intensity in the plates was measured using FDSS 7000EX kinetic plate reader for 3 min at 1 sec intervals. For antagonist mode, 23 nL of compounds dissolved in DMSO, positive controls or DMSO only was transferred to the assay plate by a pin tool. After 5 min incubation at room temperature, 1 uL of TRH was added on the top of the cell/compound mixtures to achieve a final agonist concentration of 1 nM. The fluorescence intensity in the plates was measured using FDSS 7000EX kinetic plate reader for 3 min at 1 sec intervals. Each test compound was measured at 15 concentrations and in triplicates.
In the case of `OCCN1CCN(CCCN2c3ccccc3Sc3ccc(Cl)cc32)CC1`, the result was inactive.

Take `O=c1cc(-c2ccccc2)oc2ccc3ccccc3c12`: the result was inactive.

For the molecule `Cc1ccc(Cl)c(Nc2ccccc2C(=O)O)c1Cl`, the result was inactive.

With `O=C1Cc2cc(Cl)ccc2N1`, the outcome was inactive.

Take `CC(O)c1ccccc1` (stereo not given): the result was inactive.

For `CCOC(=O)C1=C(C)NC(C)=C(C(=O)OC)C1c1cccc(Cl)c1Cl` (stereo not given), the outcome was inactive.

Take `CNC(=O)c1cnn(-c2nc(N)c3ncn([C@@H]4O[C@H](CO)[C@@H](O)[C@H]4O)c3n2)c1`: the result was inactive.

For `CC(C)=CCC/C(C)=C/CC/C(C)=C/C(=O)OCC(=O)[C@@]1(O)CC[C@H]2[C@@H]3CCC4=CC(=O)C=C[C@]4(C)[C@H]3[C@@H](O)C[C@@]21C`, the result was inactive.

Consider `O=C(CCCN1CC=C(n2c(=O)[nH]c3ccccc32)CC1)c1ccc(F)cc1`, for which the outcome was inactive.

As to `CC(=O)Oc1ccc([N+](=O)[O-])cc1CCl`, the outcome was inactive.

In the case of `CC1(C)[C@H](C(=O)O)N2C(=O)C[C@H]2S1(=O)=O`, the result was inactive.

Turning to `CCC(C)(C)OC`, the result was inactive.

Consider `CCCCC(CC)CN` (stereo not given), for which the outcome was inactive.

As for `O=C1C(=O)c2ccccc2C(O)=C1C1CCC(c2ccc(Cl)cc2)CC1` (stereo not given), the outcome was inactive.

`Nc1ccc(N=Nc2ccccc2)c(N)c1`: the outcome was inactive.

As for `N#CCCN(CCO)CCO`, the outcome was inactive.

On to `O=[N+]([O-])c1ccc(Nc2ccc(Nc3ccccc3)c(S(=O)(=O)O)c2)c([N+](=O)[O-])c1`, for which the outcome was inactive.

Take `O=C(Nc1cccc2c(=O)cc(-c3nn[nH]n3)oc12)c1ccc(OCCCCc2ccccc2)cc1`: the result was inactive.

With `COc1cc(C(=O)NC2CCN(C)CC2)ccc1Nc1ncc2c(n1)N(C1CCCC1)CC(F)(F)C(=O)N2C`, the result was inactive.

In the case of `COC(=O)CCS`, the result was inactive.

In the case of `CC(CCC(=O)O)C(=O)O` (stereo not given), the outcome was inactive.

`Cc1ccco1`: the result was inactive.

Regarding `C[C@@H](O)[C@H]1C(=O)N2C(C(=O)O)=C([C@H]3CCCO3)S[C@H]12`, the result was inactive.

On to `CCOC(=O)c1ccccc1C(=C1C=C(Br)C(=O)C(Br)=C1)c1cc(Br)c(O)c(Br)c1`, for which the result was inactive.

With `C=C(C)[C@@H]1CCC2=CCC[C@@H](C)[C@]2(C)C1`, the outcome was inactive.

In the case of `Cc1cc(=O)c2c(O)c3c(O)cc(=O)c4c3c3c(cc(O)c1c23)C(C)(C)C=4O`, the activity, negative = inhibition is 1.99% [at 10.5 µM].

With `O=C1c2ccccc2C(=O)C1c1ccc(Br)cc1`, the result was inactive.

Turning to `O[C@@H]1CO[C@H]2[C@@H]1OC[C@@H]2O`, the result was inactive.

With `O=C1c2ccccc2C(=O)c2c(O)c(O)cc(O)c21`, the outcome was inactive.

`C[C@H]1c2cccc(O)c2C(O)=C2C(=O)[C@]3(O)C(O)=C(C(N)=O)C(=O)[C@@H](N(C)C)[C@@H]3[C@@H](O)[C@@H]21`: the outcome was inactive.

As for `OC1(c2ccccc2)CCNCC1`, the result was inactive.

Turning to `CN(C)CCN1C(=O)c2ccccc2N(C)c2ccccc21`, the result was inactive.

For the molecule `CCC=CC#N`, the result was inactive.

For the molecule `C[C@@H]1CC(=O)NN=C1c1ccc(NN=C(C#N)C#N)cc1`, the outcome was inactive.

Turning to `C[C@]12CC[C@@H]3c4ccc(O)cc4CC[C@H]3[C@@H]1CC[C@@H]2OC(=O)CCC1CCCC1`, the result was inactive.

For the molecule `N#CCc1ccc(Cl)cc1Cl`, the outcome was inactive.

For `NCCNCCO`, the outcome was inactive.

Regarding `Cc1cc(C)cc(N)c1`, the outcome was inactive.

Regarding `CCN(CC)CCNC(=O)COc1ccc(OC)cc1`, the outcome was inactive.

Take `C=Cc1ccc(S(=O)(=O)O)cc1`: the result was inactive.
